# Bioassay records deposited in PubChem by National Center for Advancing Translational Sciences (NCATS).
# JMJD2A Tudor = JMJD2A Tudor domain (human) inhibition. O75164. 390,000 compounds, 4.4% hits. AlphaScreen JMJD2A-Tudor / H3K4me3 peptide binding. Potency, µM (highest dose often 114 µM), without a hit: top-dose activity change, negative = inhibition, actives largely listed as inhibitors; further: on the % scale 0 is the no-effect control and ±100 the full control effect; nearly all actives have a fitted effect of over 50% in size
# Sfp PPTase inh = inhibitors of Bacillus subtilis Sfp phosphopantetheinyl transferase. Q9F4F7. Biochemical Sfp PPTase activity, qHTS. Potency, µM, inactives show largest response in the series, negative = inhibition, most hits filed as inhibitors. 310,000 compounds, 3.5% hits. AID 1490;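 further: the enzyme is Sfp with the accession as filed and its product quenches rhodamine fluorescence; 0% = enzyme reaction without inhibitor and -100% = no enzyme wells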
#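 Buffer: 50 mM Hepes-Na pH 7.6, 10 mM MgCl2, 0.01% Nonidet P-40, 0.01% BSA. Enzyme 15 nM, pre-exposed to compound 15 min; substrates then added and fluorescence change tracked over 30 min.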
# BAZ2B inh = blocks human BAZ2B. Q9UIF8. AlphaScreen BAZ2B-H3K14Ac peptide displacement. Potency, µM (top dose mostly 114 µM), without a hit: at the top dose activity change, negative = inhibition, usual class: inhibitors. 360,000 compounds, 4.4% hits. AID 504333; further: on the % scale 0 is the no-effect control and ±100 the full control effect; nearly all actives have a fitted effect of over 60% in size
# Target sequence (Q9UIF8 whole entry, looked up): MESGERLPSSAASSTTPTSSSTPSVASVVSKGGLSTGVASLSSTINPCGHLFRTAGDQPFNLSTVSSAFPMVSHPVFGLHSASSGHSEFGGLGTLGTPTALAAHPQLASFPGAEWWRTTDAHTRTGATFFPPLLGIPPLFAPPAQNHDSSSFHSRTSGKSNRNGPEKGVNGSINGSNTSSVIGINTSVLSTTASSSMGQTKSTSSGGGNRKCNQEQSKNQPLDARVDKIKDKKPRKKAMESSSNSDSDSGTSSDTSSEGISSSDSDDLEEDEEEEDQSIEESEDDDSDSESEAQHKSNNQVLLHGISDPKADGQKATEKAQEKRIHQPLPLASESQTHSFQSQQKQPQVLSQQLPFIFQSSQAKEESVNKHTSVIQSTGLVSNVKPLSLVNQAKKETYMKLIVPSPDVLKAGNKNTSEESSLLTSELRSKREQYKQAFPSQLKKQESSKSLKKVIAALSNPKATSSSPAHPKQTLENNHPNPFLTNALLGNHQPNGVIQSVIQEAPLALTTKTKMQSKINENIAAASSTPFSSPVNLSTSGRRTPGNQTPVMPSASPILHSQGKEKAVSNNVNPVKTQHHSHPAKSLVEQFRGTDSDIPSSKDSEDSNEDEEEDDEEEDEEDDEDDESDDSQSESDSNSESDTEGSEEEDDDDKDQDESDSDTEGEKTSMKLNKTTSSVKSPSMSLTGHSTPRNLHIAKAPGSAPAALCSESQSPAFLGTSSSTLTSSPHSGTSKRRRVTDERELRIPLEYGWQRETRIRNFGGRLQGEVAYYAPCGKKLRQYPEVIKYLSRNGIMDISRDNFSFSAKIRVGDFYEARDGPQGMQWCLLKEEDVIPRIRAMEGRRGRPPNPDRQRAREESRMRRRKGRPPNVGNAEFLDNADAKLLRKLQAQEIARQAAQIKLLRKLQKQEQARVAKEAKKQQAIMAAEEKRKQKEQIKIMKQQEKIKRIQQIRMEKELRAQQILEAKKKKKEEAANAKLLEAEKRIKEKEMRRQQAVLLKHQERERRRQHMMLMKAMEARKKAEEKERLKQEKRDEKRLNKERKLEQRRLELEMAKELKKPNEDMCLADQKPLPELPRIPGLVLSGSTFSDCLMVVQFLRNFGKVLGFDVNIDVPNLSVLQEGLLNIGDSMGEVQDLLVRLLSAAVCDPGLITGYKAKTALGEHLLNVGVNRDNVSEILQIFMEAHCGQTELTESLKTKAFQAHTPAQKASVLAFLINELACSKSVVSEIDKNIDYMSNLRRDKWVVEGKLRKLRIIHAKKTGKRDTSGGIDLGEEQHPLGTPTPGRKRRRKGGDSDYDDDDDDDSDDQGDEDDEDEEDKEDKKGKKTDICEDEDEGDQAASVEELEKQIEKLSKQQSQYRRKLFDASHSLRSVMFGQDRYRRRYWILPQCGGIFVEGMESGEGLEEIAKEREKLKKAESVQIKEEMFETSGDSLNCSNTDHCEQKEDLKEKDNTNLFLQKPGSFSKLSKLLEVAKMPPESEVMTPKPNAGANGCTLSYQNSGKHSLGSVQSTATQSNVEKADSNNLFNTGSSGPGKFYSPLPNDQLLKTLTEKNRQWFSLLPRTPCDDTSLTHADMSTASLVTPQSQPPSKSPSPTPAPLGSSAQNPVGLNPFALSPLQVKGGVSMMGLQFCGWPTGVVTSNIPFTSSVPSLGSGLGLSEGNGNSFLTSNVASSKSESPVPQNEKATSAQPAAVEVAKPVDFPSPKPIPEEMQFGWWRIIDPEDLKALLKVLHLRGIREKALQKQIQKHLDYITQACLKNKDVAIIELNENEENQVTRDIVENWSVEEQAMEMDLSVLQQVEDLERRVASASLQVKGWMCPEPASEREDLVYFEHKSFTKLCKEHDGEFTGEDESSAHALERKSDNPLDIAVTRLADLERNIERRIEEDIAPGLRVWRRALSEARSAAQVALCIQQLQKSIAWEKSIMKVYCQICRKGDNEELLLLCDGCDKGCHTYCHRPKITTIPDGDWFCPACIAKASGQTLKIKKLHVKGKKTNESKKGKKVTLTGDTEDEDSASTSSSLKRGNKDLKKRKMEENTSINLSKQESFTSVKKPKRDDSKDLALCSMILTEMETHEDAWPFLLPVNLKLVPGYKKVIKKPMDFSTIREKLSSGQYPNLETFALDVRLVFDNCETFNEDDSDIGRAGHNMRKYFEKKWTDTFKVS
#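 Inhibition is scored as reduced AlphaScreen emission. The BAZ2B/b-H3(5-23)K14Ac complex (50 nM each) in PBS pH 7.4, 0.01% Tween-20 meets compound (up to 110 uM) for 30 min at RT before bead addition.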
# HP1b binding inh = HP1-beta chromodomain-methylated histone interaction inhibition | P83916 | AlphaScreen HP1-beta / biotin-H3K9me3 peptide binding | Potency, µM (highest dose often 114 µM), inactives show at the top dose activity change, negative = inhibition, usual class: inhibitors | 390,000 compounds, 0.56% hits | AID 540317; further: nearly all actives have a fitted effect of over 70% in size
#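 HP1-beta protein (50 nM final) preincubated 30 min at room temperature with biotinylated H3(1-18)K9me3 peptide (50 nM) in PBS pH 7.4, 0.01% Tween-20, then compound added for 30 min. AlphaScreen streptavidin donor/nickel chelate acceptor beads (10 ug/mL final), 30 min dark, luminescence read.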
# G9a block = G9a (human) methyltransferase inhibition. Potency, µM (top dose mostly 102 µM), inactives show at the top dose activity, negative = inhibition, actives largely listed as inhibitors. G9a H3K9 monomethylation, AlphaScreen, 2 h. 350,000 compounds, 8.8% hits. AID 504332; further: on the % scale 0 is the no-effect control and ±100 the full control effect; nearly all actives have a fitted effect of over 75% in size
#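 AlphaScreen read-out: biotin-H3K9 peptide (500 nM) methylation by 20 nM enzyme with 20 uM SAM, 2 h at room temperature after 15 min compound preincubation; anti-monomethyl H3K9 antibody plus donor/acceptor beads, 10 min dark.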
# The depositor's hits bear a star; ? = inconclusive; . = no result given; [ ] = dose if it differs, or a comment. In the library only some 12% were active in any assay of this set; here they are far more common. The call rests on the fitted dose curve; in most records, active means well fitted curve in the direction sought with a large enough effect; inconclusive means small, poorly fitted or top-dose-only effect, or another doubt; inactive means no such curve, though single readings can be large; an effect the other way counts as inactive or inconclusive. Potency means the concentration at half of the fitted maximal effect.
SMILES,JMJD2A Tudor,Sfp PPTase inh,BAZ2B inh,HP1b binding inh,G9a block
NCCCC[C@H](NC(=O)[C@H](CCCN=C(N)N)NC(=O)[C@H](CO)NC(=O)[C@H](CCCN=C(N)N)NC(=O)[C@@H](N)Cc1ccc(O)cc1)C(=O)N[C@@H](Cc1ccc(O)cc1)C(=O)N[C@@H](CO)C(=O)N[C@@H](CO)C(=O)N[C@@H](Cc1c[nH]c2ccccc12)C(=O)N[C@@H](Cc1ccc(O)cc1)C(=O)O,.,9%,.,.,.
COc1cc(C(=O)NC(=S)Nc2ccccc2[N+](=O)[O-])cc(OC)c1OC,28µM*,79µM*,?,?,?
CC1CCN(CCOCCOc2ccc(Br)cc2Cl)CC1,2.8µM*,7%,?,?,8.9µM*
CCOc1ccccc1NC(=O)Cn1c(=O)n(Cc2ccccc2)c(=O)c2c(C)c(C)sc21,-4%,.,-1%,6%,-2%[59 µM]
COC(=O)N1CCC[C@@]2(CCN(C(=O)Nc3cccc(C#N)c3)C2)C1,.,10%,.,.,22%[12.7 µM]
COC(=O)C(=O)/C=C(\O)c1c(C)cc(C)cc1C,?,-13%,79µM*,8%,18µM*
Cn1nccc1C(=O)N1CCN(c2cccc(C(F)(F)F)c2)CC1,-16%,17%,-28%,38%,71µM*
Cc1cnc(C(=O)OCC(=O)Nc2cc(Cl)ccc2C#N)cn1,-14%,.,.,5%,.
Nc1ccccc1Nc1c(F)c(F)nc(F)c1Cl,-33%,6%,?,13%,13µM*
COc1cc(NC(=O)C2CC2)c(C(=O)O)cc1OC,-17%,-13%,11%,40%,50µM*
Cc1ccc(C(=O)Nc2cccnc2)cc1Cl,-12%,4%,12%,20%,12%
Cc1cc2cc(CNC(=O)c3ccc(S(=O)(=O)N4CCCC4)cc3)ccc2n1C,-12%,-6%,5%,32%,?
N#Cc1ccc(-c2cccs2)nc1SCc1c(F)cccc1Cl,61%,.,6%,94%,48%[59 µM]
O=C(O)c1ccccc1NCCO,-16%,-6%,.,15%,50µM*
O=C1/C(=C/c2cccnc2)SC(=S)N1Cc1ccco1,?,.,.,-17%,.
Cc1c(-n2cc(C(=O)O)c(=O)c3cc(F)c(N4CCCC4)c(F)c32)c(=O)n(-c2ccccc2)n1C,-2%,-8%,-4%,25%,56µM*
Cc1cc2[nH]c(=O)c(=O)[nH]c2cc1S(=O)(=O)N(C)C1CCCCC1,3.5µM*,9%,1%,36%,.
COc1ccc(CNCCC(c2ccc(F)cc2)c2ccc(OC)cc2)cc1 (configuration not stated),8%,-8%,-3%,30%,4%[59 µM]
O=C(O)c1ccc(Nc2ncnc3c2cnn3Cc2ccccc2)cc1,50µM*,?,-12%,?,32µM*
COc1ccc2c(c1)c1c(c(=O)n(-c3ccc(OC)c(OC)c3)c(=O)n1CC(=O)N1CCCC1)n2C,-9%,.,-18%,9%,-32%[59 µM]
COc1cc(-c2cc(OC)c3c(C)oc(C)c3c(=O)c2)ccc1OC(=O)c1ccc(C)cc1,-34%,.,-31%,23%,-28%[59 µM]
C[C@H]1[C@@H](O)[C@@H](C)\C=C/C=C\C=C/C=C\C=C/C=C\C=C/[C@@H](O[C@H]2O[C@@H](C)[C@@H](O)[C@@H](N)[C@@H]2O)C[C@@H]2O[C@](O)(C[C@@H](O)C[C@@H](O)[C@@H](O)CC[C@@H](O)C[C@@H](O)CC(=O)O[C@H]1C)C[C@@H](O)[C@H]2C(=O)O (stereo in doubt),.,?,.,.,9%[21.5 µM]
Cc1ccc(CNC(=O)CC2Oc3ccccc3NC2=O)cc1 (configuration not stated),-3%,.,2%,30%,8%[59 µM]
COc1ccc(/C=N/n2c(C)nnc2C)c(OC)c1OC,-8%,9%,12%,35%,22%[59 µM]
CCOc1ccc(Nc2nc(NCC3CCCO3)c3ccccc3n2)cc1 (configuration not stated),?,35µM*,32µM*,2%,40µM*
SMILES,JMJD2A Tudor,Sfp PPTase inh,BAZ2B inh,HP1b binding inh,G9a block
Cn1cnnc1SCC(=O)c1ccc(O)c(O)c1,-8%,?,?,18%,7.1µM*
CC(NS(=O)(=O)c1cn(C)c(=O)n(C)c1=O)c1ccccc1 (configuration not stated),-15%,30%,-1%,9%,21%
CC1CCN(C(=O)c2ccc3c(c2NCCO)C(=O)c2ccccc2C3=O)CC1,45µM*,-16%,32µM*,?,?
O=C(O)c1cc(-c2ccc(Cl)cc2)n(-c2ccc(F)cc2)n1,1%,8%,3%,31%,?
COc1ccc(C(C)=O)cc1COC(=O)CNC(=O)c1ccc(F)cc1,1%,2%,-1%,30%,-15%[59 µM]
Cc1cc(Nc2nn(C)c(N)c2C#N)ccc1F,-22%,5%,-11%,20%,-38%
COc1ccc(N2CCN(C(c3ccc(C)cc3)c3nnnn3C(C)(C)C)CC2)cc1 (configuration not stated),50µM*,.,.,-19%,.
C(=N\n1cnnc1SCc1ccccc1)/c1ccco1,-23%,3%,0%,26%,56µM*
CCN(CC)CCNC(=O)C(=O)NCC(c1cccnc1)N1CCN(c2ccccc2)CC1 (configuration not stated),-12%,.,2%,39%,0%[59 µM]
COc1ccc(-n2c(-c3ccc(C)cc3)cc3c2CC(C)(C)CC3=O)c(OC)c1,18µM*,.,14µM*,?,13µM*
COC(=O)C1=C(C)N(c2ccc(C)c(C)c2)/C(=C/c2cccs2)C1=O,-16%,3%,-7%,-11%,4%
CCOC(=O)COc1ccccc1/C=C\[N+](=O)[O-],-15%,14µM*,-30%,25%,3.5µM*
O=C(O)c1ccc2cccnc2n1,7.1µM*,-59%,28µM*,?,35µM*
C=CCC1CCCCC12NC(=O)N(c1ccccc1)N2 (configuration not stated),-10%,-7%,-1%,18%,.
CC(C)(C)C1=CC(=O)C(N2CCOCC2)=CC1=O,-34%,-16%,50µM*,?,?
COc1ccc2[nH]c3nc(SCC(=O)NNC(=O)c4ccc(OC)c(OC)c4)nnc3c2c1,-19%,-5%,4%[57.1 µM],42%,?
c1ccc(-c2nc(NCc3ccco3)c3ccccc3n2)nc1,-34%[11.4 µM],1%,45µM*,25%,?
Cc1ccc(Cn2c(=O)n(CCc3ccccc3)c(=O)c3c(C)c(C)sc32)cc1,2%,.,-13%,19%,-6%[59 µM]
N#CC1=C(N)SC(N)=C(C#N)C1c1ccnc2ccccc12,56µM*,16µM*,?,18%,2.5µM*
O=C(COC(=O)c1ccc2ncsc2c1)NCc1ccccc1Cl,1%,.,.,57%,.
Cc1ccccc1NC1=C(Cl)C(=O)N(C2CCCCC2)C1=O,-1%,?,-2%,41%,36%[59 µM]
Cc1ccc(-n2nc(C)c3c(C(=O)NCc4ccc(F)cc4)cc(C)nc32)cc1,10%,.,13%[57.1 µM],50%,-2%[59 µM]
CCNc1nc(NCC)nc(N/N=C/c2ccc(OC)cc2)n1,-19%,-2%,-9%,33%,-12%[12.7 µM]
O=C1C(=O)N(Cc2cccnc2)C(c2cccc(O)c2)/C1=C(\O)c1ccc2c(c1)OCCO2 (configuration not stated),13%,5%,?,33%,35µM*
